Experimental findings from PubChem BioAssay (NCI) are described below.

About 79,000 compounds went through this panel and 15% of them were active in at least one assay; those are over-represented in the sample as a whole. A number with no mark means an inactive call. Activity calls are given as the source filed them. Cut-off read from the data, not from the text of the source: active = growth inhibition above about 70%; inactive = the rest.

This assay is described as follows: NCI Yeast Anticancer Drug Screen. Data for the bub3 strain (AID 167). The following applies: S. cerevisiae bub3 mutant strain, at 50.0 µM, active compounds read high. On the procedure: Growth inhibition of yeast strains with defined genetic alterations is measured as a screen for potential anti-cancer activity. Selected strains with alterations in DNA damage repair or cell cycle control were exposed to compounds and growth inhibition was measured relative to vehicle treated controls. The strain used in this assay is bub3
On to `C(=NCc1ccccc1)c1ccccc1-c1ccccc1C=NCc1ccccc1`, for which the growth inhibition is 97.2% (active).
To `C1CCC2C(C1)CCCC2CC1CCCC2CCCCC21` (stereo not given) belongs -9.05%.
To `COCCOC(=O)c1ccc(C(N)=NC2CCCCC2)cc1` belongs 8.65%; to `O=C(NC1(C(=O)O)CC1c1ccccc1)c1ccccc1` (stereo not given), 9.05%; to `COc1cc(Br)cc2nc(-c3cccs3)oc12`, -8.1%.
Then `C=CCOC(=O)CC(O)(CC(=O)OCC=C)C(=O)OCC=C`, with -6.4%; and `CN(C)C(=O)Sc1ccc([N+](=O)[O-])cc1Cl`, with -4.3%.
As to `O=C1NC(CN2CCCCC2)C(=O)NC1CN1CCCCC1` (stereo not given), the growth inhibition is -20.1%.
With `CC(=O)OCC1OC(N2C(=O)C(=O)c3cc(C)ccc32)C(OC(C)=O)C(OC(C)=O)C1OC(C)=O` (stereo not given), the growth inhibition was 41%.
Take `CC(C)C1NC(=O)c2ccccc2S1` (stereo not given): the growth inhibition is 10.7%.
For `O=C1OCc2cccc3c2-c2c1cccc2C(=O)OC3`, the growth inhibition was -12.5%.
To `Cc1cccc[n+]1CC(=O)c1ccc(Cl)cc1` belongs -4%; to `CN(C)CCC(OC(=O)c1ccccc1Cl)c1ccccc1` (stereo not given), 8.75%.
In the case of `BrCCCC1OCCO1`, the growth inhibition is 73.4% (active).
Regarding `O=C(CSc1c2ccccc2nc2ccccc12)Nc1ccccc1-c1ccccc1NC(=O)CSc1c2ccccc2nc2ccccc12`, the growth inhibition was 19%.
As for `Oc1ccccc1C1N=NC2=C(CCCC2)N1O` (stereo not given), the growth inhibition was 21.9%.
Then `COc1c2occc2cc2ccc(=S)oc12`, with -19.9%; and `CCOC(=O)C(Cc1ccc(OCc2ccccc2)c(OCc2ccccc2)c1)(NC=O)C(=O)OCC`, with -9.9%.
Consider `O=c1[nH]c(-c2ccc(Cl)cc2)cs1`, for which the growth inhibition is -19.9%.
To `COc1ccc(CN2CCCN(Cc3ccc(OC)cc3OC)C2c2cccc(OC)c2O)c(OC)c1` belongs -6.5%.
Then `CC(=O)CC(=O)Nc1ccc(Cc2ccc(NC(C)=O)cc2)cc1`, with 2.8%; and `COc1ccc(CSC(=S)Nc2ccc(F)c(C)c2)cc1`, with 5.1%.
Then `CN(C)[C@@H]1C(=O)C(C(=O)NCNC2CC(C)(C)N(O)C(C)(C)C2)=C(O)C2(O)C(=O)C3=C(O)c4c(O)cccc4[C@@](C)(O)C3CC12` (stereo not given in full), with -22.1%.
`NC1(C(=O)O)CCCc2ccccc21` (stereo not given): the growth inhibition was -12.6%.
On to `CN(C)S(=O)(=O)C(C(N)=O)c1ccccc1` (stereo not given), for which the growth inhibition was 7.65%.
On to `[Cl][Pt+2][Cl].[NH-]CC1([NH-])CCCCC1`, for which the growth inhibition is -5.6%.
To `CC1CC(C)C2=NOS3=C2C1=NO3` (stereo not given) belongs 28.4%; to `COC(=O)c1ccccc1/C=C1\Cc2ccc3c(c2C1=O)CCCC3`, 5.6%.
Take `c1cc(OCCOc2cccc3ocnc23)c2ncoc2c1`: the growth inhibition was -18.4%.
Then `CC[n+]1[b-](C(C)(C)C)n(/N=C/C(C)(C)C)[b-](C(C)(C)C)[n+]1CC`, with -11.2%; and `Cc1cncc(NS(=O)(=O)c2ccc(N)cc2)n1`, with 10%; and `C[C@H]1CCCCC[C@@H]2CC(=O)CC2C(=O)CCC(=O)O1` (stereo not given in full), with -8.85%.
In the case of `N/C(=N\O)c1c(Br)n(C2OC(CO)C(O)C2O)c2ncnc(N)c12` (stereo not given), the growth inhibition is -2.05%.
Regarding `C/C=C1\OC(n2cnc3c(N)ncnc32)C(O)C1O` (stereo not given), the growth inhibition was -16.2%.
Then `CCCCCCCCCCCCCCCCNc1nc(=O)n(C2CC(O)C(COP(=O)(O)OC3CC(n4cc(F)c(=O)[nH]c4=O)OC3CO)O2)cc1F` (stereo not given), with -42.6%; and `O=C(O)C(Br)C(Br)C(=O)Nc1cccc2ccccc12` (stereo not given), with 98.9% (active).
Take `C[C@]12CCC(=O)C=C1CC[C@@H]1C2=CC[C@]2(C)/C(=C\CO)CC[C@@H]12`: the growth inhibition was -10.8%.
For the molecule `NC(=O)c1ccccc1N=NNc1ccccc1`, the growth inhibition was -25.1%.
Then `CC(=O)c1cc2c(Br)cccc2oc1=O`, with -42.9%; and `CN=C(C#N)c1ccccc1`, with 8.7%.
